From ChEMBL document CHEMBL3988442, “University of Dundee, Small-Polar-MMV Screening Library” (2021)
For some of these results: Results with a measured potency or affinity are listed apart.

What was measured:
Design in all cases: scale not given: direction of the effect not stated beside the values
[1] = target: Protein translocase subunit SecA (Escherichia coli (strain K12)) (UniProt P10408); test: Assay to Identify E. coli SecA ATPase Inhibitors; assay type: functional; settings: 30 µM
[2] = target: T1, Ubiquitin-activating enzyme e1, putative (Leishmania donovani (strain BPK282A1)) (UniProt E9BSI1); test: Leishmania donovani Ubiquitin Activating Enzyme (LdE1); assay type: functional; settings: 30 µM
T1 sequence (whole entry): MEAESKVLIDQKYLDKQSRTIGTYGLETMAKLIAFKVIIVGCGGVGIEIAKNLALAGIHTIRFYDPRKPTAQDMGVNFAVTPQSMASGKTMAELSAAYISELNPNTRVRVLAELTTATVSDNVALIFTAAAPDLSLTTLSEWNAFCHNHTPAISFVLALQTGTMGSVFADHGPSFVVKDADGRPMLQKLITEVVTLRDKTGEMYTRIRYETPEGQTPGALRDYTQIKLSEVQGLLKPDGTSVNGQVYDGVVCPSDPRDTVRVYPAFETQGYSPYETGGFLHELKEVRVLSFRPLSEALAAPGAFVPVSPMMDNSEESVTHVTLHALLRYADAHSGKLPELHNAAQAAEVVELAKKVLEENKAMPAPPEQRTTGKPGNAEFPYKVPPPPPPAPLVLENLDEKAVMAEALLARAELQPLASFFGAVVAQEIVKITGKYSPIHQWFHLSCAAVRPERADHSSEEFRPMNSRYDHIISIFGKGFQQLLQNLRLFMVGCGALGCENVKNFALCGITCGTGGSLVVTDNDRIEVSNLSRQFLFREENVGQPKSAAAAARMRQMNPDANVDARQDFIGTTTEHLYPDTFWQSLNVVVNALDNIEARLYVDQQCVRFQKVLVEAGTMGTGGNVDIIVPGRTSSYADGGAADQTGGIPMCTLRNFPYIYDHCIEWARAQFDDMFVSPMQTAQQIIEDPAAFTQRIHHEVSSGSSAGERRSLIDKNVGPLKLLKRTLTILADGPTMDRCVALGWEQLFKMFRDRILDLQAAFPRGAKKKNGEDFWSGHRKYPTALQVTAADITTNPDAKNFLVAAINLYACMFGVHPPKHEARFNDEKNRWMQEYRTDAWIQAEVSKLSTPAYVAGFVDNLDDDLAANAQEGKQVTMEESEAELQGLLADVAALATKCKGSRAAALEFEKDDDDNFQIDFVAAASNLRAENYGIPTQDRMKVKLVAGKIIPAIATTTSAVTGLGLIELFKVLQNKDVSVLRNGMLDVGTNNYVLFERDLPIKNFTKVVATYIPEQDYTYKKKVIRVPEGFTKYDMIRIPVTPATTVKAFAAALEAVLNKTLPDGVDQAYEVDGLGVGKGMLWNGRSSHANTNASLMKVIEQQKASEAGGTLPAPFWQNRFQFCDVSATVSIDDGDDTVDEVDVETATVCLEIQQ

[3] = target: AMP-activated protein kinase, AMPK (Homo sapiens) (UniProt P54646+O43741+P54619+Q9UGJ0+Q9Y478+Q13131+Q9UGI9); test: AMP-dependent Kinase enzyme assay. An in vitro enzyme assay that detects ADP turnover that is directly proportional to AMPK activity. This uses naive AMPK that is activated during the assay with MK-8722; assay type: functional; settings: 30 µM
[4] = target: Sialic acid-binding Ig-like lectin 9 (Homo sapiens) (UniProt Q9Y336); test: Hs-Siglec9 ALPHAscreen SOP 20170721; settings: 10 µM
[5] = tested on: Trypanosoma cruzi; test: Trypanosoma cruzi phosphomannomutase and mannose-1-phosphate guanylyltransferase assay; assay type: functional; settings: 10 µM
[6] = target: T2, Arginase-2, mitochondrial (Homo sapiens) (UniProt P78540); test: in vitro enzyme assay to detect the production of urea directly proportional to the activity of Arginase II; assay type: functional; settings: 33.3 µM; note: in the data most compounds retested in dose-response had high values
T2 sequence (whole entry): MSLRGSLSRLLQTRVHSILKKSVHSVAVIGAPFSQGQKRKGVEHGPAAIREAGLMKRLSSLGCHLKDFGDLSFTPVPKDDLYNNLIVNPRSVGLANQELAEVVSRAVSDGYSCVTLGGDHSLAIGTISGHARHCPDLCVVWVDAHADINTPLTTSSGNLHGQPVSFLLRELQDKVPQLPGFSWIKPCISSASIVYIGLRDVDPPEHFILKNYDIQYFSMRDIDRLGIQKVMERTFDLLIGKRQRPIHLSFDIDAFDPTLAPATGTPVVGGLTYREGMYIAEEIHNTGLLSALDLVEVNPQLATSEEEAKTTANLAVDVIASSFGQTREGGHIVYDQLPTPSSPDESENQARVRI

[7] = target: T3, Proteasome subunit beta (Trypanosoma cruzi) (UniProt O96673); test: Trypanosoma cruzi proteasome chymotrypsin-like activity (TcProtChymo) assay.; note: in the data most compounds retested in dose-response had high values; assay type: functional; settings: 9.37 µM
T3 sequence (whole entry): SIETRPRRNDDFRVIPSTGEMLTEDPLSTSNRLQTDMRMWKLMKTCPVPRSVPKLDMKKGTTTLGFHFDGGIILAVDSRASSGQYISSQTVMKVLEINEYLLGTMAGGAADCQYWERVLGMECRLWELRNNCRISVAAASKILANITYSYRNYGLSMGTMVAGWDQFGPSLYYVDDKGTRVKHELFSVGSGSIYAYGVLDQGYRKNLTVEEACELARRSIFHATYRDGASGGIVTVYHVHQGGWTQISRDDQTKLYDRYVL

[8] = species: Homo sapiens; test: To identify inhibition of the IFN signalling (Jak-Stat) pathway via expression of an eGFP reporter gene under the control of an IFN-stimulated response element (ISRE) containing MxA promoter.; assay type: functional; settings: 30 µM
[9] = target: T4, Tyrosyl-tRNA synthetase, putative (Trypanosoma cruzi (strain CL Brener)) (UniProt Q4DSP6); test: Trypanosoma cruzi tyrosyl tRNA synthetase (TcYRS) _High Tyrosine SOP; assay type: functional; settings: 30 µM; note: in the data most compounds retested in dose-response had high values
T4 sequence (whole entry): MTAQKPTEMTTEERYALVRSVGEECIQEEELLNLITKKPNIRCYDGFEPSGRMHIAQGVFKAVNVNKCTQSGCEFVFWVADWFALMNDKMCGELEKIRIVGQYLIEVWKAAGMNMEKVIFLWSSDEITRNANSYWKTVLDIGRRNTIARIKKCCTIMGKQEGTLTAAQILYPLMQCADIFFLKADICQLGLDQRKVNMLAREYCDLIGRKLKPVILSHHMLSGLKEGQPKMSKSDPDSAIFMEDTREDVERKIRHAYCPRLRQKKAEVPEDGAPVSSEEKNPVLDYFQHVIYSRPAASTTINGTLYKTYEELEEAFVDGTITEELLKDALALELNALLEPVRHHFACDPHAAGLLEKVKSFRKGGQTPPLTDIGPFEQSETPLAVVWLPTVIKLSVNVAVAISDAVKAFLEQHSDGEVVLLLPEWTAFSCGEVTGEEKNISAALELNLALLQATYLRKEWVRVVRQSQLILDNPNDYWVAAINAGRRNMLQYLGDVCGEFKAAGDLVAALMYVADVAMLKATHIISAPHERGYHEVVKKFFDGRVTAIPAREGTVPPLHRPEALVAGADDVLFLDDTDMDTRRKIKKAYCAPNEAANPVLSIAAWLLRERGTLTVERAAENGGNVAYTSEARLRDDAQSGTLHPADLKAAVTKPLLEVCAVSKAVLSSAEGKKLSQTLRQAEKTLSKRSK

[10] = target: T4, Tyrosyl-tRNA synthetase, putative (Trypanosoma cruzi (strain CL Brener)); test: Trypanosoma cruzi tyrosyl tRNA synthetase (TcYRS) SOP; assay type: functional; settings: 30 µM
[11] = target: Chromo domain-containing protein 1 (Saccharomyces cerevisiae (strain ATCC 204508 / S288c) (Baker's yeast)) (UniProt P32657); test: ScCHD-1 Enzyme Inhibition Assay; assay type: functional; settings: 30 µM; note: in the data most compounds retested in dose-response had high values
Sequence of Chromo domain-containing protein 1 (Saccharomyces cerevisiae (strain ATCC 204508 / S288c) (Baker's yeast)) (P32657 whole entry, the tested form may be a part): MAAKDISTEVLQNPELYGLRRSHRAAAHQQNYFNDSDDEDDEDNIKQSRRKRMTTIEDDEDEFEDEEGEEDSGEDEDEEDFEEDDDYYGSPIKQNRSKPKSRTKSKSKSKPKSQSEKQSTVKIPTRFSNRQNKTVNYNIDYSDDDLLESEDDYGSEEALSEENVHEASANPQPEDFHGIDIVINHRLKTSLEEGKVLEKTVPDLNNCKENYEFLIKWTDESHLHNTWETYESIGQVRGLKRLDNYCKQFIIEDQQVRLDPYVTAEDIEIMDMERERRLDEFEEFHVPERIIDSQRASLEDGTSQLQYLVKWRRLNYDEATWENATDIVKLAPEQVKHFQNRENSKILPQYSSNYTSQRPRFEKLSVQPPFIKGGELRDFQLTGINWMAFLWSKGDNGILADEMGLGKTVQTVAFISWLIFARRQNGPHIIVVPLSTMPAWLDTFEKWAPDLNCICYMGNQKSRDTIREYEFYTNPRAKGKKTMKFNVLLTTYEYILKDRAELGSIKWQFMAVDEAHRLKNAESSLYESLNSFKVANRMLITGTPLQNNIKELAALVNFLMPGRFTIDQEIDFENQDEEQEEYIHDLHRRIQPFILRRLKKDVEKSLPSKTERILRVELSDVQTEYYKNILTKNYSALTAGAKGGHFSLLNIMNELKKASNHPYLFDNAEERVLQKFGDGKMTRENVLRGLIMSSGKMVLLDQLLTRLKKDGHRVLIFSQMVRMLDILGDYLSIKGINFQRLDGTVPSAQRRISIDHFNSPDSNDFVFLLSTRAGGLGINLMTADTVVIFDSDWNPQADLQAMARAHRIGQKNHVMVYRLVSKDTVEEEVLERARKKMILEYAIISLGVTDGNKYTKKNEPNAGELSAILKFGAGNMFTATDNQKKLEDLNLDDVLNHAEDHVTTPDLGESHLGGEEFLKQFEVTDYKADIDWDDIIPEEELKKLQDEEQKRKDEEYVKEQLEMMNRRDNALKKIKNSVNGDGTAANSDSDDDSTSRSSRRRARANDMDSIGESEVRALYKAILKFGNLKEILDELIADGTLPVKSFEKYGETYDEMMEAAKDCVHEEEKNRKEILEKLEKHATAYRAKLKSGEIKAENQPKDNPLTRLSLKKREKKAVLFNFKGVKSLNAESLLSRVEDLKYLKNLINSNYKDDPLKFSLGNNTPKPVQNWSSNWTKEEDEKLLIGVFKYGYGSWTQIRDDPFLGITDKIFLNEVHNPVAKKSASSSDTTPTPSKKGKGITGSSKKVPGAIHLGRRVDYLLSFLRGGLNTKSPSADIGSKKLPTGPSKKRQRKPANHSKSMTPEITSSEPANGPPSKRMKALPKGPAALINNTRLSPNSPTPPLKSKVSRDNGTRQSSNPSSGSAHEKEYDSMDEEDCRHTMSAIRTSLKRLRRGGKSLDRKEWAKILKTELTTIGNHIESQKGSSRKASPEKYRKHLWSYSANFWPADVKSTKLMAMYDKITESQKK

Sequence of Sialic acid-binding Ig-like lectin 9 (Homo sapiens) (Q9Y336 whole entry): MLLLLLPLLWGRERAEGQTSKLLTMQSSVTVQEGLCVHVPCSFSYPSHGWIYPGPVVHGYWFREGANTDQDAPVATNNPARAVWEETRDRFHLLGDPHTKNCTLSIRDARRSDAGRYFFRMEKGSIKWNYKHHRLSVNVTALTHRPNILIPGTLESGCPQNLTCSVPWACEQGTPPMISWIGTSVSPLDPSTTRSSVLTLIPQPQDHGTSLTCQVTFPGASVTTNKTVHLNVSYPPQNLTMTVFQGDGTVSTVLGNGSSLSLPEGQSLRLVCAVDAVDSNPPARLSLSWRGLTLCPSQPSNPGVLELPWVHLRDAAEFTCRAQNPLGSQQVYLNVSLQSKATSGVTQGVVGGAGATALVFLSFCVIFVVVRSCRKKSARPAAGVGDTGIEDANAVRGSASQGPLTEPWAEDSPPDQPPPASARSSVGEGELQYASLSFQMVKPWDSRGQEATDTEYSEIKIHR
Sequence of Protein translocase subunit SecA (Escherichia coli (strain K12)) (P10408 whole entry): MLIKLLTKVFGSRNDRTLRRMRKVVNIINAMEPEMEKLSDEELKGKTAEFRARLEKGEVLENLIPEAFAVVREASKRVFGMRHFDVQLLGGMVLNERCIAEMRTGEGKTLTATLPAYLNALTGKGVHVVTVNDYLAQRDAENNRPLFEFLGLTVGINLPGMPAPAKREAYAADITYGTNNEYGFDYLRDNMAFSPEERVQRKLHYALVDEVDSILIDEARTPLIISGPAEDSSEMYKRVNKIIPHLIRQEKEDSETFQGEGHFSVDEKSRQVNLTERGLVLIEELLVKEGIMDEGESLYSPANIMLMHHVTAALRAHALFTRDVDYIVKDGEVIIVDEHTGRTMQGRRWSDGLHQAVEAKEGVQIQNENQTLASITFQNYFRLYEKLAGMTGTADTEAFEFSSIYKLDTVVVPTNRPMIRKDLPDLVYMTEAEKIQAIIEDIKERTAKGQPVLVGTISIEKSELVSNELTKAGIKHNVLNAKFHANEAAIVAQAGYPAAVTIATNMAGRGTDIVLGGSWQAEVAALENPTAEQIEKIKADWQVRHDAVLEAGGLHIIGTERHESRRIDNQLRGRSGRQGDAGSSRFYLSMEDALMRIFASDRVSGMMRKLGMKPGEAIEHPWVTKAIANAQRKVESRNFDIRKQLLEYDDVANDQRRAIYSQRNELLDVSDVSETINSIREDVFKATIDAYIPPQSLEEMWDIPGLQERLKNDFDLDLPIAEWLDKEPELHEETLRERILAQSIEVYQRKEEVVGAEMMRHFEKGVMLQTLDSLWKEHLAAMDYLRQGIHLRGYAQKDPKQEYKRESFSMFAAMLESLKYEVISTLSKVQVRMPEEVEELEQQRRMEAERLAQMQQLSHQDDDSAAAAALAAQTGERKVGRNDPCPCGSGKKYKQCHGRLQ

Row | Structure (SMILES) | Percent Effect [1] [%] | Percent Effect [2] [%] | Percent Effect [3] [%] | Percent Effect [4] [%] | Percent Effect [5] [%] | Percent Effect [6] [%] | Percent Effect [7] [%] | Percent Effect [8] [%] | Percent Effect [9] [%] | Percent Effect [10] [%] | Percent Effect [11] [%]
1 | COc1cc2nc(C)n(CC(=O)O)c(=O)c2cc1OC | -4.09 | 6.67 | 6.76 | 2.01 | -0.982 | 1.23 | 13.1 | 19.2 | 8.47 | 12.8 | -7.94
2 | CCN1CC(C(=O)NC(C)(C)CC(C)(C)C)CC1=O (configuration not stated) | -3.13 | 10.8 | -0.778 | 22.8 | 4.4 | 21.1 | 5.06 | -0.424 | 5.38 | 8.64 | -10.2
3 | c1cc(CNCC2OCCc3cn(CC4CCOCC4)nc32)ccn1 (configuration not stated) | -0.867 | -37.8 | 1.52 | -8.34 | 1.86 | 4.78 | 29 | 18.1 | 6.49 | 17.9 | 1.56
4 | Fc1ccccc1-c1noc2c1CN(CC1CC1)CC2 | -0.719 | 13.7 | 1.26 | 4.91 | 5.68 | 1.36 | 17 | 11.6 | 7.53 | 20 | -0.386
5 | CNc1cc2c(nn1)CCN(C(=O)C1CCCc3ccccc31)C2 (configuration not stated) | -1.49 | 7.59 | -8.51 | 1.73 | -4.44 | 4.18 | -2.38 | 8.64 | 5.42 | 3.8 | -3.47
6 | CSc1ccc(C(CN)N2CCc3sccc3C2)cc1 (configuration not stated) | 0.534 | -15.8 | -4.11 | -9.22 | 3.6 | -5.92 | 6.42 | 39.7 | 17 | 28.6 | 1.73
7 | Cc1nc(C(C)(C)NC(=O)Nc2cccc(C#N)c2)no1 | -4.07 | 5.48 | 3.16 | 8.84 | 8.81 | -0.455 | 15.1 | 3.14 | 5.38 | 15 | -4.58
8 | COCCCC1CCCN(C(=O)CCc2cc(O)no2)C1 (configuration not stated) | 0.503 | 4.17 | -6.36 | 2.98 | 1.46 | 13.2 | 18.2 | 12.3 | 8.42 | 15.4 | -2.19
9 | CCn1cc(NC(=O)NCC(O)CN2CCc3ccccc3C2)cn1 (configuration not stated) | -1.09 | 23.4 | -8.59 | -13.8 | -0.0979 | -6.53 | 18.2 | 34.1 | 8.57 | 30.6 | -18.1
10 | Cc1nc(C)n(CC2CCCN(c3ncnc4c3CCC4)C2)n1 (configuration not stated) | -4.39 | 0 | 0.226 | -3.72 | -4.25 | -2.81 | -2.88 | 64.3 | -2.46 | -8.64 | 4.82
11 | Cc1cc(C)n(CC2CN(CC(=O)Nc3nncs3)CCO2)n1 (configuration not stated) | -3.97 | 15.6 | 1.37 | 0.371 | -6.37 | 3.2 | -4.05 | 26.9 | 6.8 | 12.2 | -2.27
12 | c1cnnc(N2CCCC(NCc3ccc(-n4ccnc4)cc3)C2)c1 (configuration not stated) | -1.81 | 2.6 | 5.74 | 12 | -0.49 | 1.9 | 8.33 | 3.55 | 0.952 | 0 | -13.3
13 | Cc1ccc2c(c1)CCC21CCN(C(=O)CO)CC1 | -2.81 | 5.2 | -0.185 | 17.2 | 6.79 | -20.7 | 12.8 | 15.4 | 4.3 | 6.17 | -7.19
14 | Cc1cnccc1CN1CC[C@@](C)(O)[C@H](Oc2ccccc2)C1 | -3.92 | 9.46 | 0.664 | -0.228 | 7.51 | -4.41 | 12.9 | -16.3 | 3.23 | 9.09 | -13.2
15 | c1cnc(-c2nc(CNCCn3cccn3)cs2)nc1 | -0.355 | -2.63 | 7.92 | -0.779 | -1.5 | -2.68 | 7.18 | 9.32 | -0.49 | -4.88 | -6.78
16 | CC(C)Cc1noc(CN2CCC(NC(=O)c3cccs3)CC2)n1 | -4.22 | 15.6 | 5.36 | 8.56 | 3.64 | -8.28 | 19 | 3.93 | 6.45 | 16.1 | -6.14
17 | Cc1ncc(CNC(=O)N(C)C2CCN(c3ccccc3)C2=O)s1 (configuration not stated) | -4.68 | 5.26 | 1.78 | -2.39 | -4.51 | 3.45 | 4.51 | 15.1 | 2.45 | 0 | -3.16
